Bioassay records: PubChem BioAssay, several laboratories
Rows were chosen to be rich in hits. Some 2.3% of all compounds tested hit in one or more screens of this group.
Jurkat NFkB inh = lowers PMA/ionomycin-induced NF-kB signal in Jurkat cells; 0.53% of 330,000 active; PMA/ionomycin-induced NF-kB luciferase reporter, luminescence; inhibition, % at 4 µM; in the data active = inhibition above about 50%
Gli-Sufu block = antagonists of Gli-Sufu signaling | Sufu-KO-LIGHT fibroblasts, Gli luciferase reporter luminescence | inhibition, % at 5 µM | 0.74% of 340,000 active | AID 588413;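 active = inhibition above about 55%, limit read from the data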
697 NFkB inh = lowers PMA/ionomycin-induced NF-kB signal in 697 B cells; 0.33% of 330,000 active; inhibition, % at 4 µM; 697 B-cell NF-kB luciferase reporter, 16 h; in the data active = inhibition above about 35%
Shn3 inh set2 = Schnurri-3 reporter inhibition in Clone20 osteoblasts. inhibition, % at 12.5 µM. 0.52% of 360,000 active. AID 588674. Clone20 osteoblast Shn3 3'UTR firefly luciferase, 24 h;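 active = mean inhibition of at least 75% with every replicate also reaching 75%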
MITF TRPM1 inh = MITF TRPM1 promoter inhibition in SK-MEL-5 cells; 0.83% of 330,000 active; AID 488899; SK-MEL-5 TRPM1 promoter luciferase, 24 h; inhibition, % at 12.5 µM;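 active = mean inhibition across replicates of 60% or more, whatever share of single replicates reaches that level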
LMP1 NFkB inh = Epstein-Barr LMP1 NF-kappaB reporter inhibition; LMP1-induced NF-kappaB luciferase reporter cells, luminescence; 0.69% of 350,000 active; inhibition, % at 12.5 µM; in the data active = inhibition above about 41%
Gli antag conf = Gli-SUFU antagonism confirmation, single concentration; 40% of 2,500 active; Sufu-KO-LIGHT cells, Gli luciferase reporter, luminescence; shares compounds with Gli-Sufu block; AID 602428; inhibition, % at 5 µM;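 active = mean inhibition at 5 µM reaching about 45%, limit read from the data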
SufuKO cytotox = cytotoxic in Gli-SUFU antagonist counter-screen | 32% of 2,500 active | Sufu-KO-LIGHT cells cytotoxicity, ATP luminescence | cytotoxicity, % at 5 µM | AID 651994 | shares compounds with Gli-Sufu block;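 active = mean cytotoxicity at 5 µM above about 25%, limit read from the data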;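 note: cells exposed to compound overnight for roughly 16 to 18 hours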
Wnt3a cs = inhibits Wnt3a reporter, counter-screen for Gli-SUFU antagonists; shares compounds with Gli-Sufu block; Wnt-LIGHT cells, Wnt3a-driven luciferase reporter, luminescence; inhibition, % at 6.25 µM; 20% of 2,500 active; AID 651995;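 active = mean inhibition above about 25%, limit read from the data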
Hits are given with their value.

What do the screens show for `COc1cc(/C=N/NC(=O)c2ccncc2)ccc1OC(C)=O`?
Jurkat NFkB inh: inactive; Gli-Sufu block: 58; 697 NFkB inh: inactive; Shn3 inh set2: inactive; MITF TRPM1 inh: inactive; LMP1 NFkB inh: inactive; Gli antag conf: inactive; SufuKO cytotox: inactive; Wnt3a cs: inactive

How did COc1cc(/C=N/N(c2ccccc2)c2ccccc2)ccc1O do in these assays?
Jurkat NFkB inh: inactive; Gli-Sufu block: inactive; 697 NFkB inh: inactive; Shn3 inh set2: inactive; MITF TRPM1 inh: inactive; LMP1 NFkB inh: inactive

Results for COc1ccc(CNc2ncnc3c2[nH]c2ccccc23)cc1 ?
Jurkat NFkB inh: inactive; Gli-Sufu block: inactive; 697 NFkB inh: inactive; Shn3 inh set2: 89; Gli antag conf: 64; SufuKO cytotox: inactive; Wnt3a cs: inactive

What do the screens show for `COC(/C(=N/O)c1ccc(Cl)cc1)c1ccccc1` (stereo not drawn)?
Jurkat NFkB inh: inactive; Gli-Sufu block: 64; 697 NFkB inh: inactive; Shn3 inh set2: inactive; MITF TRPM1 inh: inactive; LMP1 NFkB inh: inactive; Gli antag conf: 60; SufuKO cytotox: 30; Wnt3a cs: 34

Results for Cc1[nH]c2ccccc2c1/C=N/NC(=O)CNC(=O)c1ccccc1 ?
Jurkat NFkB inh: inactive; Gli-Sufu block: inactive; 697 NFkB inh: inactive; Shn3 inh set2: inactive; MITF TRPM1 inh: inactive; LMP1 NFkB inh: inactive

What do the screens show for `CC1(C(=O)NCC2CC2)CCN1C(=O)C/C=C/c1ccccc1` (stereo not drawn)?
Shn3 inh set2: inactive

How did COc1ccc(OC)c(NC(=O)C2CCN(S(=O)(=O)c3c(C)noc3C)CC2)c1 do in these assays?
Jurkat NFkB inh: inactive; Gli-Sufu block: 94; 697 NFkB inh: inactive; Shn3 inh set2: inactive; MITF TRPM1 inh: inactive; LMP1 NFkB inh: inactive; Gli antag conf: inactive; SufuKO cytotox: inactive; Wnt3a cs: inactive

Results for COc1ccc(Nc2ncnc3sccc23)cc1OC ?
Jurkat NFkB inh: inactive; Gli-Sufu block: inactive; 697 NFkB inh: inactive; Shn3 inh set2: inactive; MITF TRPM1 inh: inactive

How did Cc1cccc(NC(=O)CSc2nnc(-c3ccco3)c(-c3ccco3)n2)c1C do in these assays?
Jurkat NFkB inh: inactive; Gli-Sufu block: inactive; 697 NFkB inh: inactive; Shn3 inh set2: inactive; MITF TRPM1 inh: inactive; LMP1 NFkB inh: inactive

What do the screens show for `CCOc1ccc(NC(=S)NNc2ccnc3cc(Cl)ccc23)cc1`?
Jurkat NFkB inh: inactive; Gli-Sufu block: 56; 697 NFkB inh: inactive; Shn3 inh set2: inactive; MITF TRPM1 inh: inactive; LMP1 NFkB inh: inactive; Gli antag conf: 66; SufuKO cytotox: inactive; Wnt3a cs: inactive

What do the screens show for `CCC(C(=O)NCCC(C)C)n1ccc2cc(S(=O)(=O)N3CCCCC3)ccc21` (stereo not drawn)?
Jurkat NFkB inh: inactive; Gli-Sufu block: 67.2; 697 NFkB inh: inactive; Shn3 inh set2: inactive; MITF TRPM1 inh: inactive; LMP1 NFkB inh: inactive; Gli antag conf: inactive; SufuKO cytotox: inactive; Wnt3a cs: inactive

Results for CSc1nc(N)nc2c1ncn2CC(=O)NCC(c1ccccc1)c1ccccc1 ?
Jurkat NFkB inh: inactive; Gli-Sufu block: inactive; 697 NFkB inh: inactive; Shn3 inh set2: inactive; MITF TRPM1 inh: inactive; LMP1 NFkB inh: inactive

Results for CCCC(C)C(=O)Nc1nc(C)c(-c2csc(Nc3ccc(Cl)cc3)n2)s1 (stereo not drawn) ?
Jurkat NFkB inh: inactive; Gli-Sufu block: inactive; 697 NFkB inh: inactive; Shn3 inh set2: inactive; MITF TRPM1 inh: inactive; LMP1 NFkB inh: inactive; Gli antag conf: 59.9; SufuKO cytotox: inactive; Wnt3a cs: inactive

Results for O=C(C1CCN(c2nnc(N3CCCC3=O)s2)CC1)N1CCN(c2cccc(C(F)(F)F)c2)CC1 ?
Jurkat NFkB inh: inactive; Gli-Sufu block: inactive; 697 NFkB inh: inactive; Shn3 inh set2: inactive; MITF TRPM1 inh: inactive; LMP1 NFkB inh: inactive

How did O=C(N[C@@H]1C/C=C\C[C@@H](CC(=O)N(CCO)Cc2ccccc2)C(=O)NCCOC1=O)OCC1c2ccccc2-c2ccccc21 do in these assays?
Jurkat NFkB inh: inactive; Gli-Sufu block: inactive; 697 NFkB inh: inactive; Shn3 inh set2: inactive; MITF TRPM1 inh: inactive; LMP1 NFkB inh: inactive; Gli antag conf: 47.7; SufuKO cytotox: inactive; Wnt3a cs: inactive

Results for CC1CC(C)(C)CC2(C1)NC(=O)N(CC(=O)N1CCN(S(=O)(=O)c3cccc(Cl)c3Cl)CC1)C2=O (stereo not drawn) ?
Gli-Sufu block: inactive; Shn3 inh set2: inactive; MITF TRPM1 inh: inactive; LMP1 NFkB inh: inactive

What do the screens show for `COc1ccc(CC(=O)Nc2cccc(-c3nnc(-c4ccccc4)o3)c2)cc1OC`?
Shn3 inh set2: inactive; MITF TRPM1 inh: inactive; LMP1 NFkB inh: inactive

Results for Cc1ccc(S(=O)(=O)CC(CN2CCOCC2)N2CCOCC2)cc1 (stereo not drawn) ?
Jurkat NFkB inh: inactive; Gli-Sufu block: inactive; 697 NFkB inh: inactive; Shn3 inh set2: inactive; MITF TRPM1 inh: inactive; LMP1 NFkB inh: inactive

How did O=C(Nc1cc(Sc2ccccn2)cc([N+](=O)[O-])c1)c1ccc([N+](=O)[O-])cc1 do in these assays?
Jurkat NFkB inh: inactive; Gli-Sufu block: inactive; 697 NFkB inh: inactive; Shn3 inh set2: inactive; MITF TRPM1 inh: inactive; LMP1 NFkB inh: inactive; Gli antag conf: inactive; SufuKO cytotox: 26; Wnt3a cs: inactive

What do the screens show for `O=C(NCCCN1CCCC1=O)c1ccc(CNS(=O)(=O)c2ccc(F)cc2)cc1`?
Jurkat NFkB inh: inactive; Gli-Sufu block: inactive; 697 NFkB inh: inactive; Shn3 inh set2: inactive; MITF TRPM1 inh: inactive; LMP1 NFkB inh: inactive

Results for Cc1ccc(NC(=O)c2cccc(Oc3ccc([N+](=O)[O-])cc3)c2)c(C(=O)O)c1 ?
Jurkat NFkB inh: inactive; Gli-Sufu block: inactive; 697 NFkB inh: inactive; Shn3 inh set2: inactive; MITF TRPM1 inh: inactive; LMP1 NFkB inh: inactive

Results for COc1ccc(/C(N)=N/OC(=O)c2ccc3ccccc3c2)cc1OC ?
Shn3 inh set2: inactive; LMP1 NFkB inh: inactive

What do the screens show for `C/C(CC(=O)Nc1ccccn1)=N\NC(=O)C(=O)Nc1ccccc1C`?
Jurkat NFkB inh: inactive; Gli-Sufu block: 56; 697 NFkB inh: inactive; Shn3 inh set2: inactive; MITF TRPM1 inh: inactive; LMP1 NFkB inh: inactive; Gli antag conf: inactive; SufuKO cytotox: inactive; Wnt3a cs: inactive

Results for Cc1ccc(NC(=O)c2cc3cc(OC(F)(F)F)ccc3[nH]2)cc1 ?
Jurkat NFkB inh: inactive; Gli-Sufu block: inactive; 697 NFkB inh: inactive
